Experimental findings from PubChem BioAssay (NCI) are described below.

About 79,000 compounds went through this panel and 15% of them were active in at least one assay; those are over-represented in the sample as a whole. Values without a mark were called inactive. Active and inactive are the calls of the source. Cut-off read from the data, not from the text of the source: active = growth inhibition above about 70%; inactive = the rest.

Assay [1] in a line: NCI Yeast Anticancer Drug Screen. Data for the rad50 strain (AID 155).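 Note: 0% = growth of vehicle-only cultures of the same strain.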 The note with it: S. cerevisiae rad50 strain growth inhibition, stronger effect = higher value. The method, boiled down: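 Readout: growth inhibition relative to vehicle-treated cultures. Compound exposure was carried out in a genetically defined yeast strain deficient in DNA damage repair.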
The nature of assay [2]: NCI Yeast Anticancer Drug Screen. Data for the mec2-1 strain (AID 157). To be noted: S. cerevisiae mec2-1 strain, stronger effect = higher value. In a few lines: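 Each compound was tested on mec2-1 yeast, a strain altered in DNA damage repair or cell cycle control. Growth inhibition is reported relative to vehicle.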
The nature of assay [3]: NCI Yeast Anticancer Drug Screen. Data for the sgs1 mgt1 strain (AID 161).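 Note: 0% = growth of cultures given vehicle only.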 To be noted: S. cerevisiae sgs1 mgt1 strain, stronger effect = higher value. In a few lines:
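Test agents were incubated with a DNA-repair-mutant yeast strain. Growth was then read and compared against vehicle-treated controls.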

Assay [4] is described as follows: NCI Yeast Anticancer Drug Screen. Data for the cln2 rad14 strain (AID 165).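 Note: 0% = growth equal to vehicle treated cultures.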 The note with it: S. cerevisiae cln2 rad14 strain, stronger effect = higher value. In a few lines: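 Test compounds were added to cln2 rad14 yeast cultures; inhibition of growth was then determined by comparison with vehicle treatment.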
The nature of assay [5]: NCI Yeast Anticancer Drug Screen. Data for the bub3 strain (AID 167). To be noted: S. cerevisiae bub3 mutant strain, stronger effect = higher value. In a few lines:
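Readout: yeast growth inhibition, expressed relative to vehicle-only wells. The test organism is a mutant strain from a panel with lesions in DNA repair or checkpoint genes.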

Assay [6] in a line: NCI Yeast Anticancer Drug Screen. Data for the mlh1 rad18 strain (AID 175). The note with it: S. cerevisiae mlh1 rad18 strain growth inhibition, stronger effect = higher value. The method, boiled down:
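Inhibition values reflect reduced growth of mutant yeast versus vehicle-treated controls following compound exposure; the mutations affect DNA damage repair.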

The mark [7] stands for this setting: at 5.0 µM (retest, dose inferred, filed as 0.5).
The mark [8] stands for this setting: at 50.0 µM (retest, dose inferred, filed as 5.0).

Consider `C[C@]12CC[C@@H]3c4cc(OCC(F)(F)F)c(O)cc4CC[C@H]3[C@@H]1CC[C@@H]2O`, for which the growth inhibition is -3% in assay [1] (setting [7]); 97% (active) in assay [1] (setting [8]); 98.6% (active) in assay [1] (at 50.0 µM); -5% in assay [2] (setting [7]); 99% (active) in assay [2] (setting [8]); 98.5% (active) in assay [2] (at 50.0 µM). The growth inhibition in assay [3] (setting [7]) was 10%; in assay [3] (setting [8]) it was 99% (active); in assay [3] (at 50.0 µM), 98.8% (active); in assay [4] (setting [7]), -13%; in assay [4] (setting [8]) it was 97% (active); in assay [4] (at 50.0 µM) it was 98.2% (active). For the same compound, the growth inhibition in assay [5] (setting [7]) was 5%; in assay [5] (setting [8]), 99% (active); in assay [5] (at 50.0 µM) it was 98.8% (active); in assay [6] (setting [7]) it was -6%; in assay [6] (setting [8]) it was 98% (active); in assay [6] (at 50.0 µM) it was 98.6% (active).
As for `CN1C(=O)C(C2C(=O)N(C)C(=O)N(C)C2=O)C(=O)N(C)C1=O`, the growth inhibition in assay [1] (setting [7]) was 13%; in assay [1] (setting [8]) it was -3%; in assay [1] (at 50.0 µM), 2.95%; in assay [2] (setting [7]) it was 2%; in assay [2] (setting [8]), 0%; in assay [2] (at 50.0 µM), 0.9%. For the same compound, the growth inhibition is 0% in assay [3] (setting [7]); -11% in assay [3] (setting [8]); 12.2% in assay [3] (at 50.0 µM); 2% in assay [4] (setting [7]); 4% in assay [4] (setting [8]); 39.4% in assay [4] (at 50.0 µM). Further, the growth inhibition was 0% in assay [5] (setting [7]); -2% in assay [5] (setting [8]); -2.2% in assay [5] (at 50.0 µM); 1% in assay [6] (setting [7]); -2% in assay [6] (setting [8]); 8.55% in assay [6] (at 50.0 µM).
As for `CN(C)CCCN1c2cc(Cl)ccc2Sc2ccc3ccccc3c21`, the growth inhibition in assay [1] (setting [7]) is 3%; in assay [1] (setting [8]), 98% (active); in assay [1] (at 50.0 µM) it was 99.3% (active); in assay [2] (setting [7]), 3%; in assay [2] (setting [8]) it was 99% (active); in assay [2] (at 50.0 µM), 99.3% (active). Moreover, the growth inhibition in assay [3] (setting [7]) is 3%; in assay [3] (setting [8]) it was 99% (active); in assay [3] (at 50.0 µM) it was 99.2% (active); in assay [4] (setting [7]) it was 2%; in assay [4] (setting [8]), 96% (active); in assay [4] (at 50.0 µM), 98.6% (active). Moreover, the growth inhibition in assay [5] (setting [7]) is 5%; in assay [5] (setting [8]), 96% (active); in assay [5] (at 50.0 µM), 99.5% (active); in assay [6] (setting [7]), 28%; in assay [6] (setting [8]), 98% (active); in assay [6] (at 50.0 µM), 99.3% (active).
For `N#CI1OC(C(F)(F)F)(C(F)(F)F)c2ccccc21`, the growth inhibition in assay [1] (setting [7]) is 72% (active); in assay [1] (setting [8]), 98% (active); in assay [1] (at 50.0 µM) it was 45.2%; in assay [2] (setting [7]), 61%; in assay [2] (setting [8]) it was 99% (active); in assay [2] (at 50.0 µM), 92.2% (active). For the same compound, the growth inhibition in assay [3] (setting [7]) is 72% (active); in assay [3] (setting [8]), 99% (active); in assay [3] (at 50.0 µM) it was 87.7% (active); in assay [4] (setting [7]), 53%; in assay [4] (setting [8]), 99% (active); in assay [4] (at 50.0 µM), 88.6% (active). The growth inhibition in assay [5] (setting [7]) was 91% (active); in assay [5] (setting [8]) it was 99% (active); in assay [5] (at 50.0 µM), 86.6% (active); in assay [6] (setting [7]) it was 87% (active); in assay [6] (setting [8]) it was 98% (active); in assay [6] (at 50.0 µM), 92.3% (active).
Turning to `CCCCCCCCCCCC(=O)N(CCCCCCCCC)CC(O)C(O)C(OC1OC(CO)C(O)C(O)C1O)C(O)CO` (configuration not stated), the growth inhibition in assay [1] (setting [7]) was 0%; in assay [1] (setting [8]), 97% (active); in assay [1] (at 50.0 µM), 82.5% (active); in assay [2] (setting [7]), -2%; in assay [2] (setting [8]), 95% (active); in assay [2] (at 50.0 µM) it was 85% (active). For the same compound, the growth inhibition in assay [3] (setting [7]) was -36%; in assay [3] (setting [8]), 96% (active); in assay [3] (at 50.0 µM) it was 85.7% (active); in assay [4] (setting [7]), -17%; in assay [4] (setting [8]) it was 91% (active); in assay [4] (at 50.0 µM), 66.5%. The growth inhibition is 6% in assay [5] (setting [7]); 96% (active) in assay [5] (setting [8]); 86.3% (active) in assay [5] (at 50.0 µM); 1% in assay [6] (setting [7]); 97% (active) in assay [6] (setting [8]); 62% in assay [6] (at 50.0 µM).
As to `COc1ccc(C(c2ccc(C(C)C)cc(OC)c2=O)c2ccc(C(C)C)cc(OC)c2=O)cc1`, the growth inhibition is 7% in assay [1] (setting [7]); 54% in assay [1] (setting [8]); 22.4% in assay [1] (at 50.0 µM); -1% in assay [2] (setting [7]); 39% in assay [2] (setting [8]); 42.2% in assay [2] (at 50.0 µM). The growth inhibition was 6% in assay [3] (setting [7]); 61% in assay [3] (setting [8]); 13.2% in assay [3] (at 50.0 µM); -2% in assay [4] (setting [7]); 37% in assay [4] (setting [8]); 10.2% in assay [4] (at 50.0 µM). Further, the growth inhibition in assay [5] (setting [7]) was 0%; in assay [5] (setting [8]), 16%; in assay [5] (at 50.0 µM), 9%; in assay [6] (setting [7]), -4%; in assay [6] (setting [8]), 41%; in assay [6] (at 50.0 µM), 29.2%.
With `Cc1cccc(NC(=O)C(=O)C(C2OC(=O)c3ccccc32)[N+](=O)[O-])c1C` (configuration not stated), the growth inhibition in assay [1] (setting [7]) is 8%; in assay [1] (setting [8]), 69%; in assay [1] (at 50.0 µM), 85.4% (active); in assay [2] (setting [7]), -24%; in assay [2] (setting [8]), 82% (active); in assay [2] (at 50.0 µM), 86.8% (active). In addition, the growth inhibition is 9% in assay [3] (setting [7]); 75% (active) in assay [3] (setting [8]); 87.7% (active) in assay [3] (at 50.0 µM); 27% in assay [4] (setting [7]); 79% (active) in assay [4] (setting [8]); 90.4% (active) in assay [4] (at 50.0 µM). The growth inhibition is -13% in assay [5] (setting [7]); 92% (active) in assay [5] (setting [8]); 88.3% (active) in assay [5] (at 50.0 µM); -21% in assay [6] (setting [7]); 89% (active) in assay [6] (setting [8]); 83.3% (active) in assay [6] (at 50.0 µM).
Regarding `OC(CC(CC(O)(C(F)(F)Cl)C(F)(F)Cl)=NNc1ccccc1)(C(F)(F)Cl)C(F)(F)Cl`, the growth inhibition was 87% (active) in assay [1] (setting [7]); 99% (active) in assay [1] (setting [8]); 99% (active) in assay [1] (at 50.0 µM); 91% (active) in assay [2] (setting [7]); 99% (active) in assay [2] (setting [8]); 99.2% (active) in assay [2] (at 50.0 µM). Further, the growth inhibition was 79% (active) in assay [3] (setting [7]); 98% (active) in assay [3] (setting [8]); 99.3% (active) in assay [3] (at 50.0 µM); 83% (active) in assay [4] (setting [7]); 99% (active) in assay [4] (setting [8]); 99.2% (active) in assay [4] (at 50.0 µM). Further, the growth inhibition in assay [5] (setting [7]) was 52%; in assay [5] (setting [8]), 99% (active); in assay [5] (at 50.0 µM), 99% (active); in assay [6] (setting [7]), 93% (active); in assay [6] (setting [8]), 99% (active); in assay [6] (at 50.0 µM), 99% (active).
Take `Cc1ccc(S(=O)(=O)/C=C/C(=O)c2ccc3ccccc3c2)cc1`: the growth inhibition was 83% (active) in assay [1] (setting [7]); 86% (active) in assay [1] (setting [8]); 97.2% (active) in assay [1] (at 50.0 µM); 96% (active) in assay [2] (setting [7]); 95% (active) in assay [2] (setting [8]); 98.4% (active) in assay [2] (at 50.0 µM). Further, the growth inhibition was 84% (active) in assay [3] (setting [7]); 96% (active) in assay [3] (setting [8]); 95.9% (active) in assay [3] (at 50.0 µM); 20% in assay [4] (setting [7]); 91% (active) in assay [4] (setting [8]); 96.5% (active) in assay [4] (at 50.0 µM). Besides, the growth inhibition is 47% in assay [5] (setting [7]); 96% (active) in assay [5] (setting [8]); 94.5% (active) in assay [5] (at 50.0 µM); 88% (active) in assay [6] (setting [7]); 95% (active) in assay [6] (setting [8]); 97.1% (active) in assay [6] (at 50.0 µM).
